HTT ATP protect – Huntington cell model cytoprotection by ATP luminescence | actives 0.14% (n = 230,000) | AID 1471 | PC12 HTT-Q103 induced, cytoprotection, ATP luminescence, 40 h | Potency, µM (titrated, usually from 56.4 µM), without a hit: cytoprotection (ATP increase), actives largely listed as activators; also: potency is read from the fitted curve at half-maximal effect; % of control where 0% means no effect; nearly all actives have a fitted effect of over 45% in size
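ATP quantification (ATPlite) reports survival of PC12 cells in which tebufenozide, 100 nM final, switches on Htt exon 1 with 103 glutamines linked to GFP; compounds are titrated.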
GoLoco inh red – blocks human Gai1 binding to RGS12 GoLoco peptide, red readout | actives 0.44% (n = 230,000) | Potency, µM (doses to about 61.6 µM), for inactives: at the top dose activity, negative = inhibition, actives largely listed as inhibitors | P63096 | Gai1:RGS12 GoLoco peptide FP, rhodamine, 10 min | AID 880; active = well fitted inhibition curve with a large enough effect, not every such curve was filed as active; inactive = no such curve, though single readings can be large or run the other way; also: potency is read from the fitted curve at half-maximal effect; % is scaled to controls: 0 for no effect and ±100 for the full control effect; nearly all actives have a fitted effect of over 30% in size
HTT aggregate – mutant huntingtin aggregation inhibition. actives 1.1% (n = 220,000). PC12 HttQ103-GFP aggregates, Acumen cytometry, 40 h. Potency, µM (doses to about 46.1 µM), inactives show at the top dose activity change, negative = inhibition, most hits filed as inhibitors. AID 1688; also: potency is read from the fitted curve at half-maximal effect; % is scaled to controls: 0 for no effect and ±100 for the full control effect; nearly all actives have a fitted effect of over 60% in size
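Aggregate formation scored by laser-scanning cytometer (488 excitation, 500–530 emission) in lysed PC12 cells expressing Q103-GFP after 100 nM tebufenozide induction; library tested in dose series, with ATPLite reagent added in the multiplex.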
PNC assembly inh – perinucleolar compartment assembly inhibition | actives 3.1% (n = 140,000) | activity change (PNC), negative = inhibition, % at 10 µM | PC3M PTB-GFP, PNC prevalence imaging, 16 h; active compounds read low;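 active = readout at or below -70, meaning at least 70% loss of cells showing the perinucleolar compartment, a nuclear body marking cancer cells; inconclusive = readout between -30 and a set limit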;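 also: plate controls were DMSO wells for no effect and camptothecin positive control wells for full effect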
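Read-out is percentage of cells bearing a perinucleolar compartment, from automated 20x imaging of fixed, Hoechst-stained PC3M PTB-GFP cells. Cells were seeded 4 h, then exposed 16 h to compound (23 nl of library stock) in duplicate plates.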
ALDH1A1 block – blocks purified human ALDH1A1 activity; P00352; actives 7.3% (n = 220,000); Purified ALDH1A1, NADH fluorescence, propionaldehyde substrate; Potency, µM (top dose mostly 75.3 µM), for inactives: top-dose activity, negative = inhibition, usual class: inhibitors; active = well fitted inhibition curve with a large enough effect, not every such curve was filed as active; inconclusive = small, poorly fitted or top-dose-only effect, or another doubt; inactive = no such curve, though single readings can be large or run the other way;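 also: potency is read from the fitted curve at half-maximal effect; plate controls were no enzyme wells and a reference inhibitor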
Target sequence (P00352 whole entry, looked up): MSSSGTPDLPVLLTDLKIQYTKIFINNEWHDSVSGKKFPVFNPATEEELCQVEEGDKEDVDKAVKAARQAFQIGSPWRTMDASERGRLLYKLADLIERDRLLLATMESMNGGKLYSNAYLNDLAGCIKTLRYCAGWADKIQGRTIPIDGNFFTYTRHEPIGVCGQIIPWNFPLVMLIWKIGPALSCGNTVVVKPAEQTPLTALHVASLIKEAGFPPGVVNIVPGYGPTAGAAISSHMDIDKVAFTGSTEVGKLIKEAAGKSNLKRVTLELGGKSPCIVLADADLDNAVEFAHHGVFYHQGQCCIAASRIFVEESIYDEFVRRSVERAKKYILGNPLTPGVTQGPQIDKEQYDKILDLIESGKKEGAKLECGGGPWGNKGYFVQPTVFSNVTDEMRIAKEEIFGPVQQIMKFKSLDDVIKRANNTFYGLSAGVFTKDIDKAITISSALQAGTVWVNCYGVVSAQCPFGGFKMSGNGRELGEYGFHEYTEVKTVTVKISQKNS
HPGD inh – HPGD (human) dehydrogenase inhibition | P15428 | purified HPGD, NADH fluorescence kinetic, PGE2 substrate | actives 4.3% (n = 150,000) | AID 894 | Potency, µM, for the others: at the top dose activity change, negative = inhibition, most hits filed as inhibitors; active = well fitted inhibition curve with a large enough effect, not every such curve was filed as active; inconclusive = small, poorly fitted or top-dose-only effect, or another doubt; inactive = no such curve, though single readings can be large or run the other way; also: potency is read from the fitted curve at half-maximal effect; % is scaled to controls: 0 for no effect and ±100 for the full control effect
Target sequence (P15428 whole entry, looked up): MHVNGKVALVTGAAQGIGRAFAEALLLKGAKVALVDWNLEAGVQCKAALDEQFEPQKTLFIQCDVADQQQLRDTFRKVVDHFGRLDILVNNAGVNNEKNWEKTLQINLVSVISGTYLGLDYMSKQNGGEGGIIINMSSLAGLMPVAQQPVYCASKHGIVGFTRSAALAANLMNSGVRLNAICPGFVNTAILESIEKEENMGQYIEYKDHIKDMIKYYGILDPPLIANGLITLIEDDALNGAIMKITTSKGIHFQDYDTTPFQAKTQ
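NADH formation kinetics: reaction with 30 uM PGE2 and 1 mM NAD+ (final), 20 nM enzyme, Tris-HCl pH 8 with Tween 20, after 15 min compound preincubation at room temperature. Fluorescence change, last versus first of five reads.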
Starred values were filed as active, the others as inactive; ? = inconclusive; nt = not tested or not shown; [ ] = remark or other dose. Sampled rows, rich in hits. Any-hit rate of the full collection: about 11%. Unless noted, calls follow the shape of the dose curve; as a rule, active = well fitted curve in the direction sought with a large enough effect; inconclusive = small, poorly fitted or top-dose-only effect, or another doubt; inactive = no such curve, though single readings can be large; an effect the other way counts as inactive or inconclusive.

SMILES | HTT ATP protect | GoLoco inh red | HTT aggregate | PNC assembly inh | ALDH1A1 block | HPGD inh
COCCNC(=O)CCCC(=O)NCCOC | 33.7%[0.074 µM] | 5.4% | -3.2% | -6.0 | 1.7% | 3.4%
C=CCNc1nc(-c2sc(NC(C)=O)nc2C)cs1 | -33.8% | 21.3% | 12.6µM* | -18.9 | ? | ?
CCOC(=O)c1nc(C)sc1-c1ccnn1S(=O)(=O)c1ccccc1C(F)(F)F | 14.0%[10 µM] | 1.0% | -11.3%[9.22 µM] | nt | ? | nt
Nn1c(SCc2csc(-c3ccccc3)n2)nnc1-c1cccs1 | 25.4%[10 µM] | 7.8% | 8.8% | ? | ? | ?
CCCCC(=O)NNC(=S)NC(=O)c1cccc([N+](=O)[O-])c1 | 4.8% | -41.3% | 6.2% | 4.6 | 1.78µM* | 8.91µM*
CCN1C(=O)[C@H]2[C@H]3[C@H](O)[C@H](O)C/C(=N/O[C@@H](C)CN4CCCCc5nc(C)c(C)cc54)[C@@H]3CC[C@@H]2C1=O | 35.3%[10 µM] | nt | nt | nt | -0.9%[13.5 µM] | nt
Cc1ccc2[nH]c(=S)cc(C)c2c1 | -8.8% | 4.8% | 1.3% | 6.8 | 3.16µM* | 7.08µM*
CCOC(=O)C1CCN(Cc2cnc(Oc3ccc(C(C)(C)C)cc3)s2)CC1 | -31.2% | 9.2% | 2.8% | 15.6 | ? | ?
O=C1C2=CC[C@H]3C(=O)N(Cc4ccccc4)C(=O)[C@@H]3[C@@H]2[C@H](O)[C@@H]2O[C@H]12 | ? | nt | nt | nt | -1.2%[13.5 µM] | nt
O=C(Nc1ccccc1)Nc1ccc(Cl)c([N+](=O)[O-])c1 | -9.3%[0.074 µM] | -4.0% | 12.6µM* | 74.7 | -3.4% | -6.4%
NC(=O)Nc1ccc(C(=O)OCC(=O)NC2CCCCC2)cc1 | -29.5% | -8.8% | 1.2% | nt | -1.7% | nt
Cc1cc(N2CCN(S(=O)(=O)Cc3ccccc3)CC2)n2ncnc2n1 | -10.3%[10 µM] | 5.3% | 17.9% | -99.2* | -2.3% | -6.8%
CC(C)(C)OC(=O)N1CCC[C@H]1c1nnc(SC/C=C/c2ccccc2)o1 | 12.1%[0.074 µM] | nt | -13.5% | 1.3 | 22.4µM* | nt
Fc1ccc(CNC(=S)Nc2cccc(Cl)c2)cc1 | 2.0%[10 µM] | 8.2% | 1.5% | -5.2 | ? | -29.3%
CC1(OC(=O)c2cnc3ccccc3n2)C(=O)C=C2C=C3CCCN3C=C2C1=O (stereo not given) | 0.0%[10 µM] | -0.8%[14.2 µM] | nt | nt | 0.3%[13.5 µM] | -8.8%
Cc1ccccc1-c1n[nH]c(=S)o1 | 0.4% | -0.8% | 0.1% | 18.0 | ? | -13.8%
CC(C)Cn1c(N)c(C(=O)CSc2cc(Cl)ccc2Cl)c(=O)n(C)c1=O | 18.5%[10 µM] | -1.0% | -9.7% | -10.4 | -9.8% | -4.9%
CCCNc1nc2c(c(=O)n(C)c(=O)n2C)n1Cc1ccc(F)cc1 | -3.0%[10 µM] | -1.4% | ? | 16.1 | 7.8% | -10.7%
O=C(c1ccc(Cl)cc1Cl)c1ncc(C(F)(F)F)cc1Cl | 0.2% | 5.2% | -3.9% | 35.9 | 10.3% | -18.9%
CCCCCCCCCCCC[n+]1ccc2ccccc2c1 | -97.5% | nt | 7.08µM* | nt | nt | nt
CCCCn1c(O)c(N=NC(=O)c2ccco2)c2ccccc21 | -10.5%[10 µM] | -13.8% | -14.5% | 23.0 | -0.9% | -24.2%
CC(C)C[C@H](N)C(=O)O | 12.8%[10 µM] | 6.0%[14.2 µM] | nt | nt | 5.8%[13.5 µM] | -2.1%
C/C=C/C(=O)Nc1cccc(C2=NOC3(C2)C[C@@H](C(N)=O)N(C(=O)/C(C)=C/C)C3)c1 (stereo not given in full) | 2.4%[10 µM] | -2.2% | -26.3%[9.22 µM] | nt | nt | nt
O=C(CN1CCN(C(=O)N2CCOCC2)CC1)Nc1ccc(Br)cc1 | -9.8% | -14.1% | 4.3% | 20.1 | 17.8µM* | -6.8%
CN(C)c1ncc2nc(-c3ccc(F)cc3)c(=O)n(CCc3ccccc3)c2n1 | 1.1% | -1.2% | nt | nt | ? | nt
SMILES | HTT ATP protect | GoLoco inh red | HTT aggregate | PNC assembly inh | ALDH1A1 block | HPGD inh
CC(OC(=O)c1ccc(Cl)c(S(=O)(=O)N2CCc3ccccc32)c1)C(=O)Nc1ncc(Cl)cc1Cl (stereo not given) | -2.2%[1.9 µM] | -11.9% | 3.1% | ? | 25.1µM* | -14.8%
Nc1nc(N)nc(-c2cc(Cl)ccc2Cl)n1 | 7.94µM* | 1.6% | 0.5% | nt | nt | nt
CCCCCOc1ccc(Cl)cc1CN1CCOCC1 | -23.5% | 10.3% | 17.8% | -11.7 | -8.0% | -1.6%
CCOc1ccc(C2NC(=O)c3ccccc3O2)cc1 (stereo not given) | -3.7% | 6.7% | -6.7% | 7.2 | 22.4µM* | -14.2%
COc1ccc(-c2n[nH]c(=S)n2/N=C/c2cccn2C)cc1 | 14.7%[10 µM] | 8.3% | -11.2%[9.22 µM] | nt | nt | nt
CCOC(=O)N1CCN(C(=O)c2ccc3c(=O)n(-c4ccc(OC)cc4OC)c(=S)[nH]c3c2)CC1 | -21.6% | 7.8% | 20.5% | 34.4 | -7.9% | -10.5%
CCN(CC)C(=O)C1CCCN(Cc2nc(-c3cccs3)no2)C1 (stereo not given) | -11.9% | 9.5% | 6.2% | nt | 7.7% | nt
CCCCOc1ccc(C(=O)N/C(=C/c2cccc([N+](=O)[O-])c2)C(=O)O)cc1 | -17.8% | -10.8% | -10.6%[9.22 µM] | nt | 11.2µM* | nt
Cc1ccc2c(C)cc(=S)[nH]c2c1 | 5.1% | 6.2% | -2.9% | nt | -10.8% | nt
COc1ccc(/C=C(\C#N)C(=O)NCc2cccs2)cc1OC | 12.9%[10 µM] | 10.6% | 5.0% | -14.6 | 1.2% | -13.9%
CC(=O)CC(C)(C)S(=O)(=O)c1ccc(Oc2ccc(S(=O)(=O)C(C)(C)CC(C)=O)cc2)cc1 | -4.4%[10 µM] | -9.1% | -12.1% | 154.5 | 8.91µM* | -0.3%
CC(C)(C)OC(=O)N1CCC[C@H]1c1nnc(SCc2ccccc2Cl)o1 | -18.8% | -2.8% | -36.2% | -113.7* | -7.8% | -11.1%
O=C1c2ccccc2CN1CCSC(=S)N1CCOCC1 | 9.0%[10 µM] | -7.1% | 9.9% | 41.0 | ? | 28.2µM*
Cc1cc(C)nc(N2CCCC(C(=O)Nc3nnc(C(C)C)s3)C2)n1 (stereo not given) | -7.1%[10 µM] | 1.1% | 2.9% | -100.0* | -5.5% | -10.7%
CC1CCC/C(=C\Nc2ccc(O)cc2)C1=O (stereo not given) | -8.7% | 28.2µM* | 7.7% | 13.0 | 8.91µM* | ?
CN(C)c1ccc(/C=N/O)cc1 | -44.7% | -1.6% | -6.8% | nt | -1.2% | nt
COc1ccccc1NC(=O)C(=O)N/N=C(\C)CC(=O)Nc1ccc(OCc2ccccc2)cc1 | -13.0% | 7.7% | 24.7% | 87.2 | 0.6% | -13.6%
CC(Oc1ccc(Cl)cc1Cl)C(=O)NCCN1CCOCC1 (stereo not given) | 4.0% | 3.9% | -8.1% | -4.8 | 4.0% | -7.1%
O=Cc1ccc(Oc2ccc(F)cc2)nc1 | -20.2% | 5.2% | 0.8% | nt | 15.8µM* | nt
Cc1ccc(S(=O)(=O)N2CCCCC2)cc1NC(=O)CSc1nccn1C | nt | 0.2% | -8.5% | nt | 6.9% | nt

Source: PubChem (National Center for Advancing Translational Sciences (NCATS))
